“And” between values parts separate entries of the source, which are not always exact repeats. Equal values may be shown once. Records with an inconclusive call do not appear. The source made the active and inactive calls. Calls follow the shape of the dose curve; as a rule, active = well fitted inhibition curve with a large enough effect in the signal ratio in the repeat runs; inconclusive = weak or mixed curves, or effect the other way; inactive = flat fitted curve, though single readings scatter; the % refers to the signal ratio.
Assay: qHTS assay for small molecule disruptors of the mitochondrial membrane potential (AID 720635)
Settings: HepG2 mitochondrial membrane potential, Mito-MPS dye ratio; series mostly up to 83.2 µM; ratio activity, negative = MMP loss: at the top concentration
How it was run: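 HepG2 cells (2,000/well) attached overnight at 37C, then took compound for 1 hr at 37C, 5% CO2. Mito-MPS dye was added for 30 min; fluorescence was read at 490/535 nm (monomers) and 540/590 nm (aggregates).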
% is scaled to controls: 0 for no effect and ±100 for the full control effect; potency is read from the fitted curve at half-maximal effect.

SMILES	Potency	ratio activity, negative = MMP loss
C=C(c1ccc(C(=O)O)cc1)c1cc2c(cc1C)C(C)(C)CCC2(C)C	9.44 µM (active) and 21.7 µM (active)	
CN1[C@@H]2CC[C@@H]1CC(OC(=O)C(CO)c1ccccc1)C2 (stereo partly specified)		21.9% (inactive)
CCCCOc1ccc(C(=O)CCN2CCCCC2)cc1		17.5% [at 39.1 µM] (inactive)
Cc1c(-c2ccc(O)cc2)n(Cc2ccc(OCCN3CCCCCC3)cc2)c2ccc(O)cc12	10.6 µM (active)	
CN(C)c1ccc(N=NS(=O)(=O)O)cc1	2.17 µM (active)	
Cc1cc2c(C(C)C)c(O)c(O)c(C=O)c2c(O)c1-c1c(C)cc2c(C(C)C)c(O)c(O)c(C=O)c2c1O	11.9 µM (active)	
C=C[C@](C)(O)CC[C@@H]1[C@@]2(C)CCCC(C)(C)[C@@H]2CC[C@@]1(C)O	43.3 µM (active)	
CC(=O)OC(OC(C)=O)c1ccc([N+](=O)[O-])o1	31.2 µM (active)	
N#CSCSc1nc2ccccc2s1	30.6 µM (active)	
Cc1cc(Nc2ccc(O)cc2)ccc1N	6.82 µM (active)	
CCCCCCOc1cc(C)c(O)c(C)c1C	5.51 µM (active)	
NC(=O)c1nc(-c2cccc(-c3cc(F)ccc3OCC(F)(F)C(F)(F)F)c2)n[nH]1	9.69 µM (active)	
COC(=O)[C@]1(C)CCC[C@@]2(C)[C@H]1CC=C1C=C(C(C)C)CC[C@@H]12	54.5 µM (active)	
O=C1NC2CCCCN2C12CCN(CCCN1c3ccccc3CCc3ccc(Cl)cc31)CC2 (stereo unspecified)		19.3% (inactive)
NCCCC(O)(P(=O)(O)O)P(=O)(O)O		28.2% (inactive)
Oc1ccc(-c2ccc(O)cc2)cc1	43.5 µM (active)	

Source: PubChem BioAssay (Tox21)
